The target in one experiment is Albumin (Bos taurus) (UniProt P02769). The experiment is described as follows: compounds binding labelled BSA control protein – biochemical, small-molecule microarray, Alexa647 label, 635/667 nm fluorescence, artefact control for SMM control protein annotation, profiling panel (AID 1118).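 Also: score merges 667 nm emission intensity and signal-to-noise per printed compound spot.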 As to conditions: BSA-A647 binding, fluorescence 635 nm, higher = more signal.
Experiment [1] can be described thus: probe aXIP binding to arrayed compounds – biochemical, NeuroSMM set, 635/667 nm fluorescence, primary screen (AID 1119).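 Also: probe is the protein aXip251-270 applied at 1 µg/mL to compound-printed slides; binding of probe to printed compounds measured as 667 nm fluorescence plus signal to noise.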 As to conditions: small-molecule microarray, higher = more signal, called active from +8 up or from −8 down.
Experiment [2] can be described thus: probe aNOTCH3 binding on compound microarray – biochemical, small-molecule microarray, 635/667 nm fluorescence, primary screen (AID 1120).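 Also: probe is a biotin-tagged antibody raised against NOTCH3 rather than NOTCH3 protein; score merges spot fluorescence near 667 nm with spot signal to noise.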 As to conditions: higher = more signal.
Experiment [3] is described as follows: probe aNOTCH2 binding on compound microarray – biochemical, small-molecule microarray, 635/667 nm fluorescence, primary screen (AID 1121).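 Also: score merges feature fluorescence read at 667 nm with its signal to noise.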 To be noted: higher = more signal.
The target in experiment [4] is Carbonic anhydrase 2 (Homo sapiens) (UniProt P00918). Put plainly: compounds binding carbonic anhydrase 2 – biochemical, small-molecule microarray, Alexa647-labelled CAII, profiling panel (AID 1122). As to conditions: CAII-A647 binding fluorescence, higher = more signal.
Experiment [5] is described as follows: COS7 lysate on small-molecule microarray, probe aHis, 635 nm (AID 1123).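 Also: z-score combines 667nm fluorescence intensity with signal-to-noise per printed compound spot.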 To be noted: COS7 cell lysate, fluorescence, higher = more signal.
The nature of experiment [6]: probe aLAP1 signal on lysate-treated microarray – cell lysate, small-molecule microarray, COS7 lysate, primary screen (AID 1124).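 Also: lysate comes from COS7 cells expressing LAP1 and is applied at 0.3 µg/mL; score merges spot fluorescence near 667 nm with signal-to-noise over triplicate slides.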 As to conditions: probe aLAP1, fluorescence, higher = more signal.
The test system of the next experiment is Sam68 (KHDRBS1). The experiment is described as follows: compounds binding KHDRBS1 protein – biochemical, small-molecule microarray, 635 nm fluorescence, primary screen (AID 1125).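 Also: score merges 667 nm channel intensity with signal to noise over triplicate slides.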 As to conditions: higher = more signal.
For experiment [7], the system named is Chordin-like protein 2 (CHRDL2). The experiment is described as follows: compounds binding chordin-like 2 – biochemical, small-molecule microarray, 635 nm fluorescence, primary screen (AID 1126).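 Also: printed compound slides probed with Chrdl2 protein at 4 µg/mL for 1 h at 4 C; score merges 667 nm emission intensity with signal to noise over three replicate slides.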 As to conditions: fluorescence 635 nm, higher = more signal.
Experiment [8] concerns the target Concanavalin-A (Canavalia ensiformis) (UniProt P02866). Put plainly: compounds binding concanavalin A lectin – biochemical, small-molecule microarray, Alexa647 label, 635 nm, artefact control for SMM control protein annotation, primary screen (AID 1127).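 Also: z combines 667 nm emission intensity with signal-to-noise across three replicate slides.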 To be noted: ConA-A647 binding fluorescence, higher = more signal.
Experiment [9] is described as follows: compounds binding Alexa647 anti-His antibody – biochemical, small-molecule microarray, 635 nm fluorescence, artefact control for SMM control protein annotation, primary screen (AID 1128).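 Also: score merges feature fluorescence with signal-to-noise for each printed compound spot.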 As to conditions: higher = more signal.
The test system of experiment [10] is Human papillomavirus type 1a E7 protein (residues 1-88). The experiment is described as follows: HPV1a E7 small-molecule binders, primary screen, biochemical, small-molecule microarray, residues 1-88, 635 nm (AID 1129). As to conditions: small-molecule microarray binding, fluorescence 635 nm; higher = more signal.
The target of experiment [11] is Focal adhesion kinase 1 (Homo sapiens) (UniProt Q05397). Put plainly: PTK2 protein binding on printed compound slides – biochemical, small-molecule microarray, 635/667 nm fluorescence, BSA, DTT, primary screen (AID 1130).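 Also: composite of spot emission at 667 nm and signal to noise over triplicate slides.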 To be noted: 635 nm fluorescence, higher = more signal.
For experiment [12], the system named is Fibrinogen (Alexa647-labelled). The experiment is described as follows: Alexa647-fibrinogen binding to printed small molecules – biochemical, small-molecule microarray, 635/667 nm fluorescence, artefact control for SMM control-protein annotation, profiling panel (AID 1131).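 Also: z-score merges 667 nm fluorescence with per-spot signal-to-noise over triplicate slides.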 As to conditions: fibrinogen-A647 binding fluorescence, higher = more signal.
The target in experiment [13] is Follistatin (Homo sapiens) (UniProt P19883). Put plainly: FST protein binding to printed compounds – biochemical, small-molecule microarray, 635/667 nm fluorescence, primary screen (AID 1132). To be noted: 635 nm fluorescence, higher = more signal.
Experiment [14] addresses Fibroblast growth factor 2 (Homo sapiens) (UniProt P09038). Put plainly: basic fibroblast growth factor binding to printed compounds – biochemical, small-molecule microarray, 635/667 nm fluorescence, primary screen (AID 1133). As to conditions: FGF2, fluorescence 635/667, higher = more signal.
The nature of experiment [15]: JC-1 mitochondrial potential readout, lung cancer cells – cell-based, A549, JC-1 fluorescence, basal, 24 h, 100 nL, profiling panel (AID 1138).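 Also: A549 lung adenocarcinoma cells under basal conditions with no added stimulus; test concentration not given here.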 As to conditions: higher = more signal.
A further experiment deals with Lefty1. Put plainly: Lefty1 protein binding to printed compounds – biochemical, small-molecule microarray, 635/667 nm fluorescence, primary screen (AID 1139). To be noted: fluorescence 635/667, higher = more signal.
The subject of experiment [16] is wheat germ agglutinin (Triticum aestivum), Alexa647-labelled. Put plainly: Alexa647-WGA lectin binding to printed small molecules – biochemical, small-molecule microarray, 635/667 nm fluorescence, artefact control for SMM control-protein annotation, profiling panel (AID 1140).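 Also: score merges 667 nm feature emission with signal to noise over triplicate slides.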 As to conditions: WGA-A647 binding, 635 nm fluorescence, higher = more signal.
Experiment [17] deals with Luciferin 4-monooxygenase (Photinus pyralis) (UniProt P08659). Put plainly: inhibition of purified Photinus pyralis luciferase – biochemical, luminescence, purified enzyme, 2006 set, primary screen (AID 1141).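 Also: cell-free assay with purified firefly luciferase at 100 ng per well in PBS; test concentration not given here.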 As to conditions: purified firefly luciferase, SteadyGlo luminescence, 30 min; higher = more signal, called active from +8 up or from −8 down.

Calls of active or inactive are those of the source.

Sequence of Albumin (Bos taurus) (P02769 whole entry, looked up): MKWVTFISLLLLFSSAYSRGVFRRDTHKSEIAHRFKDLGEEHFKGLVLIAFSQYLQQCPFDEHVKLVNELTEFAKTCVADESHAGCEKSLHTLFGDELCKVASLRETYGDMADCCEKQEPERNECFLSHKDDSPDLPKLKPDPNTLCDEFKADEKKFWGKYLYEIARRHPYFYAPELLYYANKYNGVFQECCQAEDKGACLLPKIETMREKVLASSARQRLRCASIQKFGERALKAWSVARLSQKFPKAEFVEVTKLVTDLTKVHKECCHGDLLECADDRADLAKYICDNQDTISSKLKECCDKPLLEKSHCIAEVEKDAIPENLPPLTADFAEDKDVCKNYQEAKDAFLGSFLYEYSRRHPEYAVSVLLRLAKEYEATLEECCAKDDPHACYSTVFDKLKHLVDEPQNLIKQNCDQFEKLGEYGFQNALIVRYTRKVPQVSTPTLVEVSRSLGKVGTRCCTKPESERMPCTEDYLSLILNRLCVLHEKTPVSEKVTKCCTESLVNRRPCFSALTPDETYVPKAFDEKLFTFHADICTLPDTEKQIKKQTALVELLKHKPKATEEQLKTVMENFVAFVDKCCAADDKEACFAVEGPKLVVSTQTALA
Sequence of Follistatin (Homo sapiens) (P19883 whole entry, looked up): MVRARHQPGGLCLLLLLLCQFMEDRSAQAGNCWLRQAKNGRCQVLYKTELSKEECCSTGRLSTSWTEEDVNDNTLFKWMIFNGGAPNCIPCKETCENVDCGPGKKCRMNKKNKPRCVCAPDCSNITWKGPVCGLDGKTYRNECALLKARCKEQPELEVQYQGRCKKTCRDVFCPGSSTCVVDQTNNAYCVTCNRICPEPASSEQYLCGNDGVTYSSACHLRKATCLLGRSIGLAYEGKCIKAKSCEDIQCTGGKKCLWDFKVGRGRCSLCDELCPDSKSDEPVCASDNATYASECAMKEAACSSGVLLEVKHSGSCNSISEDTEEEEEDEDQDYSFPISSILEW
Sequence of Concanavalin-A (Canavalia ensiformis) (P02866 whole entry, looked up): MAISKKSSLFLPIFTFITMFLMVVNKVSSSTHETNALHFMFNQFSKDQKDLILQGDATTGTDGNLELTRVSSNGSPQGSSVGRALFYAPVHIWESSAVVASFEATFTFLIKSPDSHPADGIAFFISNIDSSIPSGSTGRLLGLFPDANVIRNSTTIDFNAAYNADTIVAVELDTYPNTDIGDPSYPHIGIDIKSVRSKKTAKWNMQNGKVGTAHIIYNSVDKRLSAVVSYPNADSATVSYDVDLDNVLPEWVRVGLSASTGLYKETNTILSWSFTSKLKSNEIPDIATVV
Sequence of Focal adhesion kinase 1 (Homo sapiens) (Q05397 whole entry, looked up): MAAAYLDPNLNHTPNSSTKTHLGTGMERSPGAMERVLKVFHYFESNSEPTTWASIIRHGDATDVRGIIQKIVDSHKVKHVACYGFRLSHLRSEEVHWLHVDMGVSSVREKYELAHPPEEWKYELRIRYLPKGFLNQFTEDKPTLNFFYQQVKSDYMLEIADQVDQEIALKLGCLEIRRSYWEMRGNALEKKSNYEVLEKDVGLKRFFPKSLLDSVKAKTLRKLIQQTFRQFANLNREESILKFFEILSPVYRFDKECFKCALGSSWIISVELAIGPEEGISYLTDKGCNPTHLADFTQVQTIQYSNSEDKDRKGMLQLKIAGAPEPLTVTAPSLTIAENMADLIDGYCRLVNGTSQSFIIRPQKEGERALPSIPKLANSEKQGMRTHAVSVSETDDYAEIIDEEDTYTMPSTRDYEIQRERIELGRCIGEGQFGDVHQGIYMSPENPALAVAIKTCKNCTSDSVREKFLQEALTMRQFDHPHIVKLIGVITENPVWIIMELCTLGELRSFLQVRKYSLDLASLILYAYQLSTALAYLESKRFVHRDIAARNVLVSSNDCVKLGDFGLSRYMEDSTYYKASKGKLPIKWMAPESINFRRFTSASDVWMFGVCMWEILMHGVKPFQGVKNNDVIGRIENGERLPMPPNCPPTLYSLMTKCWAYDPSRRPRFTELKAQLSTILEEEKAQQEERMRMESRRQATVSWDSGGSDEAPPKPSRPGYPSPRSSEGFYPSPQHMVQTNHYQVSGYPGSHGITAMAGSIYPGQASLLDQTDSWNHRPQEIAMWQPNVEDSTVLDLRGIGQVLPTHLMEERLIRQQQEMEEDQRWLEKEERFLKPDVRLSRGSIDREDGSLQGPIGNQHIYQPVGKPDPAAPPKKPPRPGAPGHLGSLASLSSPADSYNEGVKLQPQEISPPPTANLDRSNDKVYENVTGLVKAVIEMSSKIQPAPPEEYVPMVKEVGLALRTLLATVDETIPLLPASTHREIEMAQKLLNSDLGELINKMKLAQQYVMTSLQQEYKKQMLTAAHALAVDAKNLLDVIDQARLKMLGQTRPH
Sequence of Luciferin 4-monooxygenase (Photinus pyralis) (P08659 whole entry, looked up): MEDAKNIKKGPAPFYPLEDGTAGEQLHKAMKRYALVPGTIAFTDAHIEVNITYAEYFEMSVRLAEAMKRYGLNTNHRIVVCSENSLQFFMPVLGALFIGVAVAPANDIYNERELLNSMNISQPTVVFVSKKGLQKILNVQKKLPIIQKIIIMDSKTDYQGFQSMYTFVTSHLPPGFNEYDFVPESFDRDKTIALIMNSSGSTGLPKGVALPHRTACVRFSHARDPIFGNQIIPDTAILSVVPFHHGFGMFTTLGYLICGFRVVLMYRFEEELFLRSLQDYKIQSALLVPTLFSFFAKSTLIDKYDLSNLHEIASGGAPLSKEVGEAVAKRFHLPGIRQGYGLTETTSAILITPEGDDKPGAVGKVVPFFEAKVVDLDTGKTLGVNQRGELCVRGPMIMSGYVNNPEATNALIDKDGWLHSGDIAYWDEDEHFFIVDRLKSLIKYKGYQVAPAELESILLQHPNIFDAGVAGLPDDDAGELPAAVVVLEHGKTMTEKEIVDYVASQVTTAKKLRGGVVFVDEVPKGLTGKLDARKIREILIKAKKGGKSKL
Sequence of Fibroblast growth factor 2 (Homo sapiens) (P09038 whole entry, looked up): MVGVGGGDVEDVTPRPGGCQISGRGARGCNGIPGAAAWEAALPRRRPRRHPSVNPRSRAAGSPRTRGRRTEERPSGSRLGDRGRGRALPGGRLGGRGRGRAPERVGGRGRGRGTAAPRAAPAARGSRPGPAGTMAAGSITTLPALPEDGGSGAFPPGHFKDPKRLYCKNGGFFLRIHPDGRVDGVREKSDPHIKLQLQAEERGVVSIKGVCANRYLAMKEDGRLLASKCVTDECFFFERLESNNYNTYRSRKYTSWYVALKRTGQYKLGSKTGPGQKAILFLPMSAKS

As for `CON=C(C)CCN1CCCc2nc(C)c(C)cc21`, the composite z-score in the experiment with Albumin (Bos taurus) is -0.353; in experiment [2], 0.0496; in [3], -0.0769; in experiment [4], 0.438; in experiment [5], 1.42; in [6] it was 0.234. Further, the composite z-score in the experiment on Sam68 (KHDRBS1) is 1.1; in experiment [7], 0.637; in experiment [8], 0.374; in experiment [9] it was 1.15; in experiment [10], 0.476; in [11] it was -0.0211. Besides, the composite z-score in [12] is 0.613; in [13], 0.632; in [14], 0.653; with Lefty1 it was 1.05; in experiment [16], 0.201. For the same compound, in experiment [1], the composite Z-score was 0.599 (inactive). The z-score in experiment [15] is 1.45; in experiment [17], 0.267 (inactive).
Regarding `CCOC(=O)NN=C1C[C@@H](O)[C@@H](O)[C@@H]2[C@@H]3C(=O)N(c4ccc(F)cc4F)C(=O)[C@@H]3CC[C@H]12`, the composite z-score was 0.123 with Albumin (Bos taurus); -0.0879 in [2]; -0.107 in [3]; -0.0212 in [4]; 0.0971 in experiment [5]; 0.0173 in experiment [6]. The composite z-score in the experiment on Sam68 (KHDRBS1) was 0.108; in experiment [7] it was 0.529; in [8], 0.0692; in [9], 0.142; in experiment [10], 0.301; in [11], -0.0292. Moreover, the composite z-score in [12] is 0.233; in experiment [13], 0.515; in [14], 0.577; with Lefty1, 0.449; in [16] it was 0.161. The composite Z-score in [1] was -0.623 (inactive). For the same compound, the z-score in experiment [15] is -0.778; in [17], 1.18 (inactive).
For the compound `C#CCCCON=C1C[C@@H](O)[C@@H](O)[C@@H]2[C@@H]3C(=O)N(C4CCCCC4)C(=O)[C@@H]3CC[C@@H]12`, the composite z-score is 0.42 in the experiment with Albumin (Bos taurus); -0.11 in experiment [2]; -0.129 in experiment [3]; 0.621 in [4]; 0.65 in [5]; 0.172 in experiment [6]. For the same compound, the composite z-score with Sam68 (KHDRBS1) was -0.513; in [7], 0.422; in [8], 0.335; in experiment [9], 0.16; in [10] it was 0.256; in experiment [11], 0.394. Further, the composite z-score in [12] worked out at 0.486; in experiment [13] it was 0.513; in [14], 0.0704; with Lefty1, 0.363; in experiment [16], 0.329. Also, in experiment [1], the composite Z-score is 0.0436 (inactive). The values for the z-score in experiment [15] and in [17] were -0.404 and -0.0138 (inactive), respectively.
For the compound `CC#CCOCCC=C1c2ccccc2[C@@H](OC)[C@@H]1C`, the composite z-score is 0.556 in the experiment with Albumin (Bos taurus); -0.128 in experiment [2]; -0.101 in experiment [3]; 0.336 in [4]; -0.336 in [5]; -0.0059 in experiment [6]. The composite z-score is 0.151 in the experiment with Sam68 (KHDRBS1); 0.337 in experiment [7]; -0.515 in [8]; 1.79 in [9]; -0.0931 in [10]; -0.0029 in experiment [11]. The composite z-score in experiment [12] amounted to 0.329; in [13], 0.331; in [14], 0.412; in the experiment on Lefty1, 1.24; in experiment [16], 0.725. Moreover, in [1], the composite Z-score is 0.549 (inactive). Besides, the figures for the z-score in experiment [15] and in experiment [17] were -0.198 and -0.693 (inactive), respectively.
For `CC(CCN1CCCc2nc(C)c(C)cc21)=NO[C@H](C)c1cn([C@H](CO)Cc2ccccc2)nn1`, the composite z-score with Albumin (Bos taurus) was 0.177; in [2], 0.159; in experiment [3] it was -0.112; in [4] it was 0.236; in [5], 0.497; in [6], 0.0249. For the same compound, the composite z-score with Sam68 (KHDRBS1) was 1.28; in experiment [7], 0.618; in experiment [8], -0.113; in experiment [9] it was 0.906; in experiment [10], 0.474; in experiment [11] it was 0.402. For the same compound, the composite z-score amounted to 0.166 in experiment [12]; 0.564 in [13]; 0.559 in experiment [14]; 0.931 in the experiment with Lefty1; 0.108 in experiment [16]. Moreover, the composite Z-score in experiment [1] was 0.271 (inactive). Further, the z-score was -0.776 in [15] and 0.0837 (inactive) in [17].
As for `CC(CCN1CCCc2nc(C)c(C)cc21)=NOC[C@@H](O)COCc1ccco1`, the composite z-score with Albumin (Bos taurus) was -1.47; in [2], 1.67; in experiment [3] it was 0.826; in experiment [4], -0.702; in experiment [5], 1.37; in experiment [6], 0.602. For the same compound, the composite z-score in the experiment on Sam68 (KHDRBS1) was -0.109; in experiment [7], 1.58; in experiment [8], -1.09; in experiment [9], 0.215; in [10], -2.13; in experiment [11], 2.27. Further, the composite z-score was -2.04 in experiment [12]; 1.55 in experiment [13]; 2.19 in [14]; 1.86 with Lefty1; -0.949 in [16]. Also, the composite Z-score in [1] is 5.36 (inactive). Also, the z-score in [15] was 0.694; in experiment [17], -1.59 (inactive).

Values taken from PubChem BioAssay.
